Records with an inconclusive call do not appear. A number with no mark means an inactive call. The call rests on the fitted dose curve; in most records, active means well fitted cell-killing curve with a large enough effect in the repeat runs; inconclusive means weak or mixed curves; inactive means flat fitted curve, though single readings scatter.
Test: qHTS assay to identify small molecule antagonists of the estrogen related receptor (ERR) signaling pathway - cell viability counter screen (AID 1224818)
Conditions: ERR reporter cell line viability counter screen; series mostly up to 46.1 µM; viability change, negative = cytotoxic: at the top concentration
Text: National Center for Advancing Translational Sciences [NCATS]
NIH Chemical Genomics Center [NCGC]
U.S. Environmental Protection Agency [EPA]
National Institutes of Environmental Health Sciences [NIEHS]
National Toxicology Program [NTP]
U.S. Food and Drug Administration [FDA]
Estrogen related receptors (ERRs), the first orphan nuclear receptors discovered, play an important role in the control of cellular energy metabolism. ERRs are required for high-energy production in response to the environmental challenges. ERR-alpha was also identified as an adverse marker for breast cancer progression; ERR-alpha-positive tumors have a poor prognosis. To screen and to identify environmental compounds that perturb the ERR signaling pathways could provide valuable information for potential therapeutic or preventive measures in the treatment of metabolic disease. To differentiate true ERR antagonists or agonist from cytotoxic substances, the assay is multiplexed with cell viability assay.
Tox21 Assay Protocol Summary:
The ERR cells were dispensed at 2,000 cells/5 ul/well in 1536-well white plates using a Multidrop dispenser. After the assay plates were incubated at a 37 C/5% CO2 incubator for 6 hours, 23 nL of compounds dissolved in DMSO, positive and negative controls or DMSO only was transferred to the assay plate by a pin tool. The plates were incubated at 37 C for 17.5 hours. 1 ul/well of CellTiter-Fluor reagent was added into the assay plates using a Flying Reagent Dispenser. After 30 min incubation at 37 C/5% CO2, the fluorescence intensity in the plates was measured using a ViewLux plate reader.
On the % scale 0 is the no-effect control and ±100 the full control effect.

Structure (SMILES) | viability change, negative = cytotoxic
OC(CCN1CCCCC1)(c1ccccc1)C1CCCCC1 (stereo unspecified) | -4.35%
CN1CCC(=C2c3ccccc3C=Cc3ccccc32)CC1 | -8.54%
COc1ccc([C@@H]2Sc3ccccc3N(CCN(C)C)C(=O)[C@@H]2OC(C)=O)cc1 | -8.1%
CCN(CC)C(C)CN1c2ccccc2Sc2ccccc21 (stereo unspecified) | 7.46%
O=C(c1ccccc1)c1ccc2n1CCC2C(=O)O (stereo unspecified) | 10.2%
CN(C)C/C=C(/c1ccc(Br)cc1)c1cccnc1 | -3.65%
CN(C(=O)CCCOc1ccc2[nH]c(=O)ccc2c1)C1CCCCC1 | -5.83%
O=C(O)/C=C/c1cnc[nH]1 | 11.2%
CCOC(=O)C1=C(C)NC(C)=C(C(=O)OC)C1c1cccc([N+](=O)[O-])c1 (stereo unspecified) | -10.4%
CC(C)NCC(O)c1cc(O)cc(O)c1 (stereo unspecified) | 10.3%
CC(C)NCC(O)COc1ccc(CC(N)=O)cc1 (stereo unspecified) | 0.515%
CCC(C)N(C)C(=O)c1cc2ccccc2c(-c2ccccc2Cl)n1 (stereo unspecified) | -23%
NC(N)=N/N=C/c1c(Cl)cccc1Cl | -6.68%
CN(C)CC/C=C1\c2ccccc2COc2ccccc21 | -3.21%
CN(C)CC[C@@H](c1ccc(Br)cc1)c1ccccn1 | 8.26%
CN1CCN(C2=Nc3cc(Cl)ccc3Nc3ccccc32)CC1 | -24.9%

From PubChem BioAssay (Tox21)
